Inconclusive results are not listed. Calls of active or inactive are those of the source. Calls come from the whole dose curve; as a rule, active = well fitted cell-killing curve with a large enough effect; inconclusive = small, poorly fitted or top-dose-only effect; inactive = flat fitted curve, though single readings scatter.
Test: Cell Viability - LYMP2-009 (AID 968);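 note: 0% = DMSO alone and the full-kill end = tetraoctylammonium bromide at 92 µM; nearly all actives have a fitted effect of over 55% in size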
Conditions: LYMP2-009 lymphoblastoid cell viability; series mostly up to 92.2 µM; activity change, negative = viability loss: at the top concentration
From the text: NIH Chemical Genomics Center [NCGC]
NIH Molecular Libraries Screening Centers Network [MLSCN]
National Institutes of Environmental Health Sciences [NIEHS]
National Toxicology Program [NTP]
We have developed a 1536-well cell-based assay for quantitative high throughput screening (qHTS) against a number of cell lines to determine in vitro cytotoxicity of small molecules. This particular assay uses a human lymphoblastoid cell line (LYMP2-009) purchased from Coriell Institute for Medical Research.
NCGC Assay Protocol Summary:
The CellTiter-Glo luminescent cell viability assay (Promega) is a homogeneous method to measure the number of viable cells in culture. The end point readout of this assay is based on quantitation of intracellular ATP, an indicator of metabolic activity, using the luciferase reaction. Luciferase catalyzes the oxidation of beetle Luciferin to oxyluciferin and light in the presence of ATP. The luminescent signal is proportional to amount of ATP present.
Using the CellTiter-Glo luminescent cell viability assay, the amount of cellular ATP was measured in the lymphoblastoid cell line with complete culture medium following compound treatment for 24 hours. The assay was performed in opaque white Kalypsys 1536-well plates. In the screen, tetraoctylammonium bromide was used as positive control. Library compounds were measured for their ability to cause acute toxicity in the cell line, as reflected by a decrease in intracellular ATP levels, in a concentration-dependent manner. […] AC50 values were determined from concentration-response data modeled with the standard Hill equation.
qHTS protocol for CellTiter Glo lymphoblastoid cellular assay
[Step] [Parameter] [Value] [Description]
1. Reagent; 5 uL; 2500 lymphoblastoid cells/well
2. Time; 5 hr; 37 C incubation
4. Controls; 23 nL; Tetraoctylammonium bromide 6.4pM to 92 uM
5. Time; 24 hr; 37 C incubation
6. Reagent; 5 uL; CellTiter Glo reagent
7. Time; 30 min; Room Temperature
8. Detection; Luminescence; Viewlux plate reader
Keywords: cell viability, cytotoxicity, lymphoblastoid cell line, luminescence, NTPHTS, NTPHTS_NCGC, NIEHS, DSSTox, MLSMR, MLSCN, NIH Roadmap, qHTS, NCGC

SMILES | activity change, negative = viability loss | outcome
CC(C)NCC(O)c1ccc(O)c(O)c1 (stereo not drawn) | -14.2% (inactive) | 
O=c1[nH]cc(F)c(=O)[nH]1 | -26.9% (inactive) | 
Cn1c(=O)c2[nH]cnc2n(C)c1=O | -5.49% (inactive) | 
NCCS(=O)(=O)O | -7.95% (inactive) | 
Cc1ccc(-c2cc(C(F)(F)F)nn2-c2ccc(S(N)(=O)=O)cc2)cc1 | -3.23% (inactive) | 
Cc1cn([C@H]2C[C@H](N=[N+]=[N-])[C@@H](CO)O2)c(=O)[nH]c1=O | -9.07% (inactive) | 
Nc1c2c(nc3ccccc13)CCCC2 | -21% (inactive) | 
N[C@@H](Cc1c[nH]c2ccc(O)cc12)C(=O)O | -10.5% (inactive) | 
CC(C)C(=O)Nc1ccc([N+](=O)[O-])c(C(F)(F)F)c1 | -30% (inactive) | 
Nc1ccn([C@H]2CC[C@@H](CO)O2)c(=O)n1 | 2.23% (inactive) | 
NS(=O)(=O)c1cc2c(cc1Cl)NCNS2(=O)=O | 1.32% (inactive) | 
COc1ccc2[nH]cc(CCNC(C)=O)c2c1 | -5.88% (inactive) | 
COc1ccc2c(c1)c(CC(=O)O)c(C)n2C(=O)c1ccc(Cl)cc1 | -3.95% (inactive) | 
Clc1ccc(C(c2ccccc2Cl)C(Cl)Cl)cc1 (stereo not drawn) | -16.3% (inactive) | 
CCC1(c2ccccc2)C(=O)NCNC1=O | 4.58% (inactive) | 
Cn1c(=O)c2c(ncn2C)n(C)c1=O | 0.97% (inactive) | 
O=c1c(-c2ccc(O)cc2)coc2cc(O)cc(O)c12 | -15.7% (inactive) | 
Cc1cn([C@H]2C=C[C@@H](CO)O2)c(=O)[nH]c1=O |  | inactive
